These results are taken from PubChem BioAssay (EPA / NIEHS).

The AC50 is the concentration at which the activity in the assay is half-maximal.

Test [1] can be described thus: CEETOX_H295R_MTT_cell_viability: Viability Assessment in the CeeTox HT-H295R MTT Assay (AID 2283718; active = hit-call score of the fitted dose curve at least 0.9, where 1 is the maximum; inactive = score below 0.9). The method in brief:
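Human H295R adrenal cells, prestimulated 48 h with 10 uM forskolin, were exposed 48 h to chemicals in 0.1% DMSO. Viability was measured in the same wells by MTT (0.5 mg/ml, 4 h, 37 C), absorbance 570/650 nm, as percent of controls.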

Test [2] is described as follows: Tanguay_ZF_120hpf_ActivityScore_legacy: (Legacy) Oregon State University Tanguay Lab 120 Hour Post-fertilization zebrafish Assay Score for Activity (AID 2283742).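 As to AC50: dechorionated Tropical 5D wild-type zebrafish embryos held singly per well.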 The essentials: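 Dechorionated 5D embryos, one per well, static exposure 6–120 hpf, 28C, sealed and dark; final DMSO 0.64% (vol/vol). Brightfield binary scoring of mortality plus 18 endpoints; gain-of-signal fit versus DMSO baseline.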

Test [3] can be described thus: ACEA_AR_agonist_AUC_viability: ACEA Biosciences xCELLigence Real-Time Cell Analysis on Androgen Receptor Agonism for Viability (AID 2283775).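 As to AC50: viability read 80 hours after compound addition.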 The method in brief:
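Viability endpoint from xCELLigence impedance in 22Rv1 prostate cells at 80 h. Eight-point series, 100 uM maximum final.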

The nature of test [4]: ACEA_AR_antagonist_AUC_viability: ACEA Biosciences xCELLigence Real-Time Cell Analysis on Androgen Receptor Antagonism for Viability (AID 2283776).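 Also: area under impedance growth curve at 80 h after dosing as viability; hits lower the growth signal relative to DMSO meaning cytotoxicity.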 The essentials:
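22Rv1 human prostate cancer cells were seeded on electrode plates, monitored overnight, then exposed to eight 1:4 dilutions from 100 uM final. Impedance-based growth kinetics at 80 h gave an AUC viability endpoint normalized to DMSO.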

The subject of test [5] is Thyroperoxidase (TPO), gene 445522. The test is described as follows: CCTE_Simmons_GUA_TPO: CCTE's Guaiacol Assay for Thyroperoxidase (TPO) Inhibition, Simmons Lab (AID 2283750). The method in brief: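 Porcine thyroid microsomes (25 ug) in 200mM potassium phosphate, preincubated 30 s at 37C with compound (8 concentrations, 5 nM–87.5 uM) and 35mM guaiacol; 1mM H2O2 starts reaction. Absorbance change at 450nm over first 80 s; loss of signal versus DMSO, three replicates.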

Results filed as inconclusive are left out. The source made the active and inactive calls. The calls were made as follows, unless noted: active = hit-call score of the fitted dose curve at least 0.9, where 1 is the maximum; inconclusive = response in the unintended direction; inactive = score below 0.9.

As for `CC(C)(O)c1ccc(CNC(=O)c2cccnc2Oc2ccc(F)cc2)cc1`, the result in test [1], in test [2], in test [3] and in test [4] was inactive.
On to `CSc1ccc(Oc2ccc(S(N)(=O)=O)cc2CN(C)C)cc1C`, for which the AC50 in test [2] is 22.8 µM (active); in test [3], 65.2 µM (active); in test [4] it was 50 µM (active).
For `CCCCCCCCCCCCCCOS(=O)(=O)O`, in that order: 32.8 µM (active), 68 µM (active) and 42.3 µM (active).
Turning to `CC(C)NCC(O)c1ccc(O)c(O)c1` (configuration not stated), the call in test [2] was inactive. Besides, the AC50 in test [5] was 7.79 µM (active).
Regarding `CCCCc1nc2cccnc2n1Cc1ccc(-c2ccccc2-c2nnn[nH]2)cc1`, the call in test [1] and in test [2] was inactive. Also, the AC50 in test [3] and in test [4] was 50 µM (active) each time.
As for `CC(C)(C)c1ccccc1`, the AC50 in test [2] is 24.6 µM (active).
With `CC(=O)O`, the outcome in test [2], in test [3] and in test [4] was inactive.
For `NCCOCCOCCN`, the outcome in test [2], in test [3] and in test [4] was inactive.
For the compound `COC(=O)CCCC(=O)OC`, the compound was classed as inactive in test [2] and in test [4].
`CC1(C)C(=O)NC(=O)N1CO`: the call in test [2], in test [3] and in test [4] was inactive.
`COC(=O)CCC(=O)OC`: the call in test [2], in test [3] and in test [4] was inactive.
Regarding `O=C(NS(=O)(=O)/C=C/c1cccs1)c1ccc(F)cc1Br`, the outcome in test [2] was inactive. In addition, the AC50 was 3.38 µM (active) in test [3] and 3.42 µM (active) in test [4].
With `CCCCC(CC)CO` (configuration not stated), the compound was classed as inactive in test [2] and in test [4].
For `C=CCCCCCCCCCCCC`, the compound was classed as inactive in test [2], in test [3] and in test [4].
For `C/C=C/C=C/C(=O)O`, the outcome in test [2] and in test [4] was inactive.
For the compound `CCCCOC(=O)CCCCC(=O)OCCCC`, the compound was called inactive in test [2], in test [3] and in test [4].
For the compound `CC(N)=O`, the outcome in test [2], in test [3] and in test [4] was inactive.
Turning to `CN(C)CCCN(C)CCCN(C)C`, the compound was classed as inactive in test [2], in test [3] and in test [4].
As to `COc1ccc(OC(F)(F)F)cc1CN[C@H]1CCCN[C@H]1c1ccccc1`, the AC50 is 17.9 µM (active) in test [2], 65.5 µM (active) in test [3] and 67 µM (active) in test [4].
For `CCCCCCC(CCCCCCCCCCC(=O)OCC(COC(C)=O)OC(C)=O)OC(C)=O` (configuration not stated), the call in test [3] and in test [4] was inactive.
For `c1ccc2occc2c1`, the compound was classed as inactive in test [2], in test [3] and in test [4].
With `O=C(O)CC(O)(CC(=O)O)C(=O)O`, the compound was classed as inactive in test [2], in test [3] and in test [4].
`CCCCCCC(C=O)=Cc1ccccc1`: in test [2], the compound was called inactive. Besides, the AC50 is 76.7 µM (active) in test [3] and 78.5 µM (active) in test [4].
On to `Cc1occc(=O)c1O`, for which the result in test [2] and in test [4] was inactive.
For `C#CC(O)C(CC)CCCC` (configuration not stated), the compound was classed as inactive in test [2], in test [3] and in test [4].
Regarding `Cc1cc(SC2=C(O)C[C@@](CCc3ccc(N)cc3)(C(C)C)OC2=O)c(C(C)(C)C)cc1CO`, the compound was classed as inactive in test [2]. For the same compound, the AC50 in test [3] was 50 µM (active); in test [4], 61.8 µM (active).
For `CC(=O)OCC(COC(C)=O)OC(C)=O`, the call in test [2] and in test [4] was inactive.
For `O=C(N[C@@H](c1ccccc1)[C@@H]1CCCCN1)c1cccc(C(F)(F)F)c1Cl`, the AC50 is 53.2 µM (active) in test [2], 55.8 µM (active) in test [3] and 39.5 µM (active) in test [4].
